Test results reported in PubChem BioAssay AID1209 (Sanford-Burnham Center for Chemical Genomics, 2008).
“And” between values parts separate entries of the source, which are not always exact repeats. Equal entries are not always repeated. Screen size: about 190,000 compounds; about 810 (0.43%) were called active. The list comes from a sample in which actives are over-represented; it also holds similar structures and randomly drawn compounds. A number with no mark means an inactive call. No stated cut-off is given here; in the data, active means inhibition above about 50%; inactive means the rest.

Molecular target: Mannose-6-phosphate isomerase (Homo sapiens) (UniProt P34949)
Sequence (P34949 whole entry, looked up): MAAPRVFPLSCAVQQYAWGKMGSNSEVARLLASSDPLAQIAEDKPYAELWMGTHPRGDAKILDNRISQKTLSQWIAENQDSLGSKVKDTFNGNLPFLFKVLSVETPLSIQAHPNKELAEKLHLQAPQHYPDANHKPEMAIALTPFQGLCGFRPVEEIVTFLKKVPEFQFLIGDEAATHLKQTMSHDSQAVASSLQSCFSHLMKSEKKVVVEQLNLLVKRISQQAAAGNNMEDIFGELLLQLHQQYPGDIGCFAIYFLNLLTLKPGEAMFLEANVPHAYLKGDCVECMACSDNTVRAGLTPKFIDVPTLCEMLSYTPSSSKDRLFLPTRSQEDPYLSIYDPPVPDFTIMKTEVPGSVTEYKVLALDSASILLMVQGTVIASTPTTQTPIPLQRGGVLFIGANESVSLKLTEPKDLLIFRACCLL
Test: MPI enzyme activity inhibition – biochemical, fluorescence intensity, coupled assay, primary screen (AID 1209);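 further: plate controls were DMSO vehicle for no effect and wells lacking substrate for full effect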
Conditions: purified PMI enzyme, at 20 µM, active compounds read high

Compared with `O=C(Cn1nnc(-c2ccccc2)n1)OC1CCOC1=O` (stereo unspecified), `CCOC(=O)C1CC(c2ccccc2)=NNC1=O` (stereo unspecified) is lower in inhibition: -0.6% for the first, -6.5% for the second.

First: Cc1nn(CC(=O)NNC(=S)Nc2ccccc2)c(C)c1[N+](=O)[O-]
Second: Cc1nn(CC(=O)NCCc2ccccc2)c(C)c1[N+](=O)[O-]
The inhibition of the first is lower: 0% for the first, 2.6% for the second.

Going from `CC1(C)Cc2c(sc(N)c2C#N)C(C)(C)N1` to `CCOC(=O)C1C(=O)NC(SCC(=O)OC)=C(C#N)C1c1ccccc1OCC` (stereo unspecified), the inhibition rises from 11.6% to 14.3%.

Compared with `CCOc1ccc(C(O)C(CN2CCOCC2)c2ccccc2)cc1` (stereo unspecified), `CCOC(=O)N1CCN(C(=O)CSc2ccc(-c3ccc(OC)cc3)nn2)CC1` is higher in inhibition: -4.1% for the first, -0.8% for the second.

Going from `COC(=O)c1c(NC(=O)c2cccnc2)sc(C)c1C` to `CCOC(=O)c1c(C)nc2ccc(C)cn12`, the inhibition rises from -4.9% to -2.7%.

First: CCOc1cc(Cl)c(NC(C)=O)cc1OCC
Second: CCOc1cc(NC(=O)CCl)c(OCC)cc1NC(C)=O
The inhibition of the first is higher: -3% for the first, -3.2% for the second.

Compared with `CC(=O)Nc1nonc1NC(C)=O`, `C/C(=C\C(=O)O)C(=O)Nc1nccs1` is lower in inhibition: 5.4% for the first, -3.3% for the second.

First: COc1cc(O)c(C(C)=O)cc1OC
Second: COc1ccc(S(=O)(=O)N2CCOCC2)cc1OC
The inhibition of the first is lower: -15.9% for the first, -10.5% for the second.

First: COC(=O)c1sc2nc3c(cc2c1N)CCCC3
Second: NC(=O)c1sc2nc3c(cc2c1N)CCC3
The inhibition of the first is higher: 14.2% for the first, -8% for the second.

First: O=[N+]([O-])c1cc(-c2cnc3ccccc3n2)ccc1Oc1ccc(Cl)cc1
Second: CSc1ccccc1NC(=O)c1cc(-c2cccnc2)nc2ccc(Br)cc12
The inhibition of the first is higher: 5.9% for the first, -3% for the second.

Compared with `CCOc1ccccc1C1CC(=O)NC(SCC(=O)Nc2nccs2)=C1C#N` (stereo unspecified), `CN1c2ccsc2C(O)=C(C(=S)Nc2ccccc2)S1(=O)=O` is higher in inhibition: -8.2% for the first, 19.6% for the second.

Going from `CCOc1ccc(CCNC(=O)COC(=O)c2cccc(OC)c2O)cc1OCC` to `CCOc1ccc(-c2nn[nH]n2)cc1OCC`, the inhibition falls from 5.3% to -5.5%.

Compared with `O=C1OC(Nc2ncccn2)c2ccccc21` (stereo unspecified), `O=C1OC(Nc2cc(Br)cc3cccnc23)c2ccccc21` (stereo unspecified) is higher in inhibition: 4.9% for the first, 14.2% for the second.

First: O=C(C1CCN(S(=O)(=O)c2cccc3cccnc23)CC1)N1CCN(c2ccccc2)CC1
Second: O=C(CNc1cccc2ccccc12)c1ccc([N+](=O)[O-])cc1
The inhibition of the first is lower: 13.6% for the first, 25.3% for the second.

Going from `Cc1ccc(-n2nnnc2SCC(=O)N2CCc3ccccc3C2)cc1` to `CCn1c(SCC(=O)N2CCCc3ccccc32)nnc1-c1ccoc1C`, the inhibition rises from -23.5% to -2.9%.

Compared with `CCS(=O)(=O)c1ccc(O)c(NC(=O)COc2ccc(OC)cc2)c1`, `COc1ccc(/C=N\NC(=O)COc2ccc(C(C)(C)C)cc2)cc1Cn1nc(C)cc1C` is lower in inhibition: 9.9% for the first, -2.3% for the second.

Going from `O=C(CC1CCCCC1)OCn1nnc2ccccc2c1=O` to `O=C(OCn1nnc2ccccc2c1=O)C1COc2ccccc2O1` (stereo unspecified), the inhibition rises from -0.7% to 12.1%.

First: COC(=O)C1=C(C)NC(C)=C([N+](=O)[O-])C1c1ccccc1C(F)(F)F (stereo unspecified)
Second: C/C(=N\NC(=O)c1ccccc1)c1ccc(C)c([N+](=O)[O-])c1
The inhibition of the first is lower: -1.2% for the first, 12.4% for the second.

Going from `O=C(OC(C(=O)NCc1ccco1)C(OC(=O)c1ccccc1)C(=O)NCc1ccco1)c1ccccc1` (stereo unspecified) to `NC(=O)CSC1=Nc2ccccc2C2=NC(c3ccccc3)C(=O)N12` (stereo unspecified), the inhibition falls from -6.4% to -8.5%.

Compared with `Cn1ccnc1Sc1cc(NCCCO)c([N+](=O)[O-])c2nonc12`, `Cc1nnc(Sc2cc(NCCCO)c([N+](=O)[O-])c3nonc23)s1` is higher in inhibition: -0.6% for the first, 31.1% for the second.

Going from `CC(=O)OCCCNc1cc(Sc2ccc(Cl)cc2)c2nonc2c1[N+](=O)[O-]` to `O=[N+]([O-])c1c(NCCCO)cc(SCc2ccco2)c2nonc12`, the inhibition falls from 30.1% to 20.8%.

Going from `CCS(=O)(=O)CCSc1nc2c(cc1C#N)CCCC2` to `N#Cc1ccc(NC(=S)NC(=O)CCc2ccc(S(=O)(=O)N3CCOCC3)cc2)cc1`, the inhibition rises from 5.3% to 8.9%.

Compared with `Cc1cc(Cl)ccc1N=C1N=C(N)c2ccccc21`, `Fc1ccc(F)c(C2=NNC(=Nc3ccccc3F)SC2)c1` is higher in inhibition: 9.1% for the first, 22.5% for the second.

Going from `Oc1oc(C=Nc2ccc(F)cc2F)c2ccccc12` to `CN(C)/C=C(\C(=O)c1ccc(F)cc1F)c1nnnn1-c1ccccc1`, the inhibition rises from -80.8% to -3.7%.

Going from `Cc1cc(Cl)ccc1N=Cc1c(O)n(C)c(=O)n(C)c1=O` to `CC1=NOC(=O)/C1=C/c1ccc(-c2ccc(Cl)cc2)o1`, the inhibition rises from 9.5% to 21.9%.

First: Cc1ccc(CCNc2ccccc2C)cn1
Second: COc1ccc(C)cc1NC(=O)c1nnn(CCc2ccccc2)c1N
The inhibition of the first is lower: -6.3% for the first, 8.1% for the second.

Compared with `COc1ccc(C2CN=NC23CCCc2ccccc2C3=O)cc1` (stereo unspecified), `Cc1ccc(C2NC(=O)NC3=C2CCc2ccccc23)cc1` (stereo unspecified) is higher in inhibition: 3.1% for the first, 10.5% for the second.

Going from `Cc1ccccc1CN1N=C(/C=C/c2ccccc2)CCC1=O` to `O=C1NC2=C(CCc3ccccc32)C(c2ccccc2)N1` (stereo unspecified), the inhibition falls from -3.6% to -24.4%.

Going from `Cc1ccc(NC(=O)C2=C(O)c3sccc3N(C)S2(=O)=O)cc1` to `Cc1ccc(NCC(=O)c2ccc([N+](=O)[O-])cc2)cc1`, the inhibition falls from 1.9% to -45.3%.

Compared with `COC(=O)Cc1c(C)nc2nc(-c3ccco3)[nH]n2c1=O`, `COCCCn1c(-c2ccco2)nc2ccccc2c1=O` is higher in inhibition: -34.2% for the first, -0.1% for the second.

Going from `Cc1ccc(C)n1-c1ncn[nH]1` to `Cc1ccc(-n2c(C)n[nH]c2=S)cc1`, the inhibition rises from 5.2% to 11.4%.

First: O=C(CN1C(=O)NC2(CCc3ccccc3C2)C1=O)Nc1ccc(Cl)cc1F (stereo unspecified)
Second: O=C(c1nn2c(C(F)(F)F)cc(-c3cccs3)nc2c1Cl)N1CCCc2ccccc21
The inhibition of the first is higher: 8.5% for the first, -11.4% for the second.

First: CC1(C)OC(=O)C(=Cc2ccc(-c3ccc(Cl)c(C(=O)O)c3)o2)C(=O)O1
Second: COc1ccc(NC(=S)N/N=C2\CC(C)(C)Oc3ccc(O)cc32)cc1
The inhibition of the first is lower: -12.1% for the first, 5.4% for the second.

Compared with `CCCCn1c(-c2ccco2)n[nH]c1=S`, `Cn1c(-c2ccco2)n[nH]c1=S` is lower in inhibition: 5.8% for the first, -5% for the second.

Going from `CN=C(c1ccc(C)cc1)n1c(=S)nc(-c2ccc(C)cc2)n(C)c1=S` to `Cc1ccc(NCCC(=O)c2cccc([N+](=O)[O-])c2)cc1`, the inhibition rises from 37.7% to 43.5%.

First: CN(C)C(=O)N1CCC(C(=O)NCc2ccccc2Cl)CC1
Second: CCCn1cc(CN2CCC(Cc3ccccc3)(C(=O)OCC)CC2)c(C)n1
The inhibition of the first is lower: 3.2% for the first, 5.2% for the second.

Compared with `CCOC(=O)c1ccccc1Nc1cc(C)nc2nc(C)nn12`, `O=[N+]([O-])c1cc2c(c(CSc3nnnn3-c3ccc(O)cc3)c1)OCOC2` is higher in inhibition: 5.5% for the first, 26.2% for the second.

First: O=C(CCNc1ccc(F)cc1)c1cccc([N+](=O)[O-])c1
Second: O=C(CCNc1ccc(Br)cc1)c1cccc([N+](=O)[O-])c1
The inhibition of the first is higher: 47.5% for the first, 36% for the second.

First: O=C(CCNc1cccc(F)c1)c1cccc([N+](=O)[O-])c1
Second: O=C(CCNc1ccc(Cc2ccncc2)cc1)c1cccc([N+](=O)[O-])c1
The inhibition of the first is lower: 37.8% for the first, 43.5% for the second.

Compared with `O=[N+]([O-])c1ccc(Cc2ccncc2)cc1`, `COc1ccc(N2C(=O)CN(Cc3cc(OC)c(OC)c(OC)c3)C2=S)cc1` is lower in inhibition: 1.8% for the first, -2.4% for the second.

`CC(/C=C/c1ccccc1)NC(N)=O` (stereo unspecified) gave an inhibition of -3.3%.

With `CC(=O)Nc1cc(OC(C)=O)c2nonc2c1OC(C)=O` the inhibition was 83.9% (active).
`COc1cc(O)c(NC(C)=O)c2nonc12` was tested, and the inhibition was 64.6% (active).
`Nc1c(C(=O)N2CCCC2)sc2nc3c(cc12)CCCCCC3` was tested, and the inhibition was 95% (active).
With `CCOC(=O)C1C(=O)NC(SCC(=O)Nc2nccs2)=C(C#N)C1c1ccccc1OCC` (stereo unspecified) the inhibition was 54.2% (active).
For `O=C1OC(Nc2ccc3ncccc3c2)c2ccccc21` (stereo unspecified), the inhibition was 62.7% (active).
For `CCOC(=O)C1=C(C)NC(C)=C(C(=O)OC)C1c1cccc([N+](=O)[O-])c1` (stereo unspecified), the inhibition was 13.5% and 1.6%.
In the case of `COC(=O)C1=C(C)NC(C)=C(C(=O)OC)C1c1ccccc1[N+](=O)[O-]`, the inhibition is reported as 83.1% (active).
With `COc1ccc(CNc2cc(NCCCO)c([N+](=O)[O-])c3nonc23)cc1` the inhibition was 52.3% (active).
In the case of `O=[N+]([O-])c1c(NCCCO)cc(Sc2ccc(Cl)cc2)c2nonc12`, the inhibition is reported as 50.2% (active).
In the case of `Cc1cc(Cl)ccc1N=c1ssnc1Cl`, the inhibition is reported as 52.8% (active).
For `Fc1ccc(N=c2ssnc2Cl)c(F)c1`, the inhibition was 80.9% (active).
For `Cc1ccc(NC(=S)C2=C(O)c3sccc3N(C)S2(=O)=O)cc1`, the inhibition was 56.1% (active).
In the case of `CC1=NOC(=O)/C1=C\c1ccc(-c2ccc(Cl)c(C(=O)O)c2)o1`, the inhibition is reported as 66.6% (active).
In the case of `CN=C(c1ccco1)n1c(=S)nc(-c2ccco2)n(C)c1=S`, the inhibition is reported as 51.4% (active).
For `COCCCN=C(c1ccco1)n1c(=S)nc(-c2ccco2)n(CCCOC)c1=S`, the inhibition was 52.4% (active).
For `COc1ccc(C2NC(=O)NC3=C2CCc2ccccc23)cc1` (stereo unspecified), the inhibition was 70.7% (active).
For `O=C(CCNc1ccc(Cc2ccncc2)cc1)c1ccc([N+](=O)[O-])cc1`, the inhibition was 64.4% (active).
In the case of `Cc1cccc(NCCC(=O)c2ccc([N+](=O)[O-])cc2)c1C`, the inhibition is reported as 76.2% (active).
For `O=C(CCNc1ccccc1)c1cccc([N+](=O)[O-])c1`, the inhibition was 56.8% (active).
In the case of `Cc1ccc(NCCC(=O)c2cccc([N+](=O)[O-])c2)c(C)c1`, the inhibition is reported as 55.7% (active).
